# Records with an inconclusive call do not appear. Entries that show only a call come without a potency. The source made the active and inactive calls. The call rests on the fitted dose curve.
# Assay: qHTS assay for small molecules that induce genotoxicity in human embryonic kidney cells expressing luciferase-tagged ATAD5 - cell viability (AID 651634); further: nearly all actives have a fitted effect of over 25% in size
# Conditions: HEK293T ATAD5-luc cells viability, CellTiter-Fluor, 15.5 h; series mostly up to 83.3 µM
# Text: National Center for Advancing Translational Sciences [NCATS]
# NIH Chemical Genomics Center [NCGC]
# U.S. Environmental Protection Agency [EPA]
# National Institutes of Environmental Health Sciences [NIEHS]
# National Toxicology Program [NTP]
# U.S. Food and Drug Administration [FDA]
# Enhanced Level of Genome Instability Gene 1 (ELG1; human ATAD5) protein levels increase in response to various types of DNA damage. Using a luciferase reporter-gene tagged with ElG1, a cell-based assay [developed by Kyungjae Myung, NHGRI, NIH] was used to measure the induction of ATAD5 in human embryonic kidney cells (HEK293T). So, increase in luciferase activity can be used to identify the compounds that cause genetic stress. In addition to genotoxicity, these cells were also used to test for cytotoxicity by measuring the protease activity within live cells.
# Tox21 Assay Protocol Summary:
# For cytotoxicity screening, 2,000 cells in 5 uL/well were dispensed into white, solid-bottom 1536-well plates using a Multidrop Combi (Thermo Scientific) dispenser. Following transfer of 23 nL compound or DMSO vehicle by a pin tool, the plates were incubated 15.5 hr at 37C and 5% CO2. 1 ul CellTiter-Fluor reagent (Promega, Madison, WI) was then added to each plate and following 30 min incubation at 37C, fluorescence intensity was quantified on a ViewLux CCD-based plate reader.
row,SMILES,Potency
1,CC(=O)OC(C(=O)c1ccccc1)c1ccccc1 (stereo not given),inactive
2,CCCCCCCCCOCC1CO1 (stereo not given),inactive
3,O=C(COCCOCCOCC(=O)Nc1c(I)cc(I)c(C(=O)O)c1I)Nc1c(I)cc(I)c(C(=O)O)c1I,inactive
4,FC(F)(F)/C(=N\OCC1OCCO1)c1ccc(Cl)cc1,inactive
5,Cc1oc(=O)oc1CN1CCN(c2cc3c(cc2F)c(=O)c(C(=O)O)c2n3C(C)S2)CC1 (stereo not given),inactive
6,CCCCOC(=O)C(C)OC(=O)CCC (stereo not given),inactive
7,O=C1c2ccccc2-c2ccccc21,inactive
8,CC(C)SCc1ccco1,inactive
9,CC(C)COC(=O)CCCCC(=O)OCC(C)C,inactive
10,CCCCCC1Nc2cc(C(F)(F)F)c(S(N)(=O)=O)cc2S(=O)(=O)N1 (stereo not given),inactive
11,CC(C)CCC(=O)CCC(C)C,inactive
12,C=C(C)[C@@H]1CC[C@@H](C)C[C@@H]1O,inactive
13,O=c1cc(O)c(Cl)c[nH]1,inactive
14,Nc1cc(C(=O)O)ccc1Cl,inactive
15,CC(=O)OC(C)c1ccccc1 (stereo not given),inactive
16,CC(C)(CO)[C@@H](O)C(=O)NCCCO,inactive
17,CCN(CCC#N)c1ccccc1,inactive
18,CC(=O)/C=C/c1ccco1,inactive
19,CN[C@@H]1[C@@H](O)[C@@H](O[C@@H]2[C@H](O)[C@H](O[C@H]3OC(CN)=CC[C@H]3N)[C@@H](N)C[C@H]2N)OCC1(C)O (stereo not given in full),inactive
20,CCC(=O)c1ccc(O)cc1,inactive

row,SMILES,Potency
1,COc1cc(C=O)ccc1OC(=O)C(C)C,inactive
2,O=C1CC[C@H](C(=O)N2CCCCC2)N1,inactive
3,CCC(C)(CCC(C)C)C(=O)[O-].CCC(C)(CCC(C)C)C(=O)[O-].[Zn+2] (stereo not given),inactive
4,NC(Cc1c[nH]c2ccccc12)C(=O)O (stereo not given),inactive
5,O=CN1CCOCC1,inactive
6,CCN(Cc1cccc(S(=O)(=O)O)c1)c1ccccc1,inactive
7,CCC(O)C(C)(C)C (stereo not given),inactive
8,CC(C)COC(=O)COc1ccc(Cl)cc1Cl,inactive
9,CC(C)CCCCCCOC(=O)C1CCCCC1C(=O)OCCCCCCC(C)C (stereo not given),inactive
10,O=C(Nc1cccc(C2=NCCN2)c1)Nc1cccc(C2=NCCN2)c1,inactive
11,C=C(C)C(=O)OCCCCCCOC(=O)C(=C)C,inactive
12,C/C=C(\C)C(=O)OCC/C=C\CC,inactive
13,CCCO,inactive
14,Nc1cc(S(=O)(=O)O)ccc1S(=O)(=O)O,inactive
15,c1ccc(CNc2ncnc3nc[nH]c23)cc1,inactive
16,O=C(CN1CCN(Cc2ccc3c(c2)OCO3)CC1)N1c2ccccc2Sc2ccccc21,inactive
17,CN=C(NC#N)NCCSCc1csc(N=C(N)N)n1,inactive
18,CCCCCCCCCCCCCCCCI,inactive
19,C=CCOCC(CO)(COCC=C)COCC=C,inactive
20,C=CCOc1cc(Cl)ccc1C(=O)NCCN(CC)CC,inactive

# Source: PubChem BioAssay (Tox21)
